Only some compounds are listed: those with a hit (about 1.1% of all), similar ones and a draw of the others.
PKA-R2B activ: activators of PKA-R2B holoenzyme, primary screen, biochemical, fluorescence polarization, Cy5-IP20, human; cAMP-dependent protein kinase catalytic subunit beta (Homo sapiens) + cAMP-dependent …; PKA-R2B holoenzyme dissociation; R2B truncated from residue 108, S112A mutant; 0% DMSO only, 100% 113 µM cGMP; activation, % at 11.4 µM; 0.079% of 340,000 active;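 active = activation above a cutoff set at the mean over all compounds plus 3 SD, cut at about 18% in these data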;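 also: higher means more holoenzyme dissociation and a rise in polarization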
Target sequence (P31323 whole entry, looked up, other chains not shown, the tested form may be a part): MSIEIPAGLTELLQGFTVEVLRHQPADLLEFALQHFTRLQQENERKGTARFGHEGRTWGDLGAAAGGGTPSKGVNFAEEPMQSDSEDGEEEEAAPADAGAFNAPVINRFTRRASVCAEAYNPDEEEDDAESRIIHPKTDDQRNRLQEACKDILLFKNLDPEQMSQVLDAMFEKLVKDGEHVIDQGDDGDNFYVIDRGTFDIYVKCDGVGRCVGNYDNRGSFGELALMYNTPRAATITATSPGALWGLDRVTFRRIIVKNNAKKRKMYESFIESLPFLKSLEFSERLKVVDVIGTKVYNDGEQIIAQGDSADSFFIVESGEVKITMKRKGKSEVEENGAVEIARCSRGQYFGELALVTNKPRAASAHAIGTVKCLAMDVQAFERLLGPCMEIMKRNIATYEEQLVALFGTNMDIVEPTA
PKA-R1A act: activators of PKA-R1A holoenzyme, primary screen, biochemical, fluorescence polarization, Cy5-IP20, bovine R1A, mouse PKAc; PKA-R1A dissociation; scaled: DMSO 0%, 113 µM cGMP 100%; activation, % at 11.4 µM; 0.083% of 340,000 active;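 active = percent activation above the mean of all tested compounds plus 3 SD, cut at about 19% in these data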;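 also: higher means more PKAc released from R1A so a rise in polarization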
MsrA inh: bovine MsrA enzyme inhibitors, primary screen, biochemical, absorbance, HTS; inhibition, % at 15.5 µM; purified bovine MsrA, absorbance read-out; Methionine sulfoxide reductase A (Bos taurus); 0.75% of 360,000 active
MsrA act: bovine MsrA enzyme activators, primary screen, biochemical, absorbance, HTS. purified bovine MsrA, absorbance read-out. activation, % at 10.6 µM. 0.3% of 360,000 active; in the data active = activation above about 7.5%
MsrA inh confirm: bovine MsrA inhibitors, retest, confirmation, biochemical, absorbance, HTS. shares compounds with MsrA inh. purified bovine MsrA, absorbance read-out. inhibition, % at 15.5 µM. 41% of 2,300 active. AID 651822, 2012;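 also: coupled to thioredoxin reductase with NADPH and selenocystamine and DMSO as substrate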
Hits are given with their value; - = inactive; . = not tested or not shown. Rule as the data show it, unless noted: active = inhibition above about 4.5%; inactive = the rest.

SMILES	PKA-R2B activ	PKA-R1A act	MsrA inh	MsrA act	MsrA inh confirm
C/C(=N\Nc1ccc(C(=O)O)cc1)c1ccc(-n2ccnc2)cc1	-	-	6.5	-	4.5
Cc1cccc(CN2CCN(C3CN(Cc4cn(Cc5ccc(C(F)(F)F)cc5)nn4)S(=O)(=O)C3)CC2)c1 (stereo unspecified)	.	.	-	.	.
CCOC(=O)c1cc(NC(=O)c2ccc(Cl)cc2)c(=O)n2c1oc1ccc(Cl)cc12	-	-	-	-	.
Fc1cnc(N2CCOCC2)nc1N1CCOCC1	-	-	-	-	.
COc1ccc(-c2cc(C(F)(F)F)n3nc(C(=O)N4CCOCC4)nc3n2)cc1	-	-	7.7	-	4.9
COc1cccc(C2=N/C(=C\N(C)C)C(=O)O2)c1	-	-	11	-	7.0
N#CC(=Nc1cccc(F)c1)C1=C(O)c2ccccc2C1=O	.	.	5.2	-	-
COc1cccc(C2=CC(c3cccc(OC)c3OC)n3nnnc3N2)c1 (stereo unspecified)	-	-	14.4	-	9.3
COc1ccc(CN=C(C#N)C2=C(O)c3ccccc3C2=O)cc1	-	-	-	-	.
CCN(c1ccccc1)S(=O)(=O)c1c[nH]c2ccc([N+](=O)[O-])cc12	-	-	-	-	.
O=C(C(=O)c1ccc(O)c(O)c1)c1ccc(O)c(O)c1	-	-	7.6	-	8.3
COc1cc(CN2CCN(C(=O)c3cccc4ccccc34)CC2)cc(OC)c1O	-	-	-	-	.
CC1CCN(S(=O)(=O)c2ccc(C(=O)Nc3nnc(-c4ccco4)o3)cc2)CC1	-	-	-	-	.
COC(=O)C1=C(C)N(C)C(=NCc2ccc(C(F)(F)F)cc2)NC1c1ccc(Cl)cc1 (stereo unspecified)	.	.	-	.	.
COCCN1C(=O)[C@H]2C[C@@]13O[C@H](c1ccccn1)N=C3CC1c3ccccc3C[C@@]12C (stereo partly specified)	.	.	-	.	.
COc1ccccc1-c1cccc2c3c([nH]c12)[C@@H]1C[C@H]2[C@@H](C(=O)N1CC3)[C@H](C)ON2C	.	.	-	.	.
COC(=O)C1=C(C)N(Cc2ccc(Br)cc2)C(=S)NC1c1ccccc1 (stereo unspecified)	.	.	-	.	.
Cc1ccc(N(C)S(=O)(=O)c2c[nH]c3ccc([N+](=O)[O-])cc23)cc1	-	-	5.8	-	-
O=C(CCN1C(=O)S/C(=C\c2ccc(F)cc2)C1=O)Nc1ccc(C(=O)O)c(O)c1	-	-	-	-	.
COc1cc(/C=N/Nc2nncn2N)ccc1OCc1c(C)no[n+]1[O-]	-	-	-	-	.
CCN=C1NC(c2ccc(F)cc2)C(C(=O)OC)=C(C)N1Cc1ccccc1C(F)(F)F (stereo unspecified)	.	.	-	.	.
CSc1ccc(/C=N/NC(=O)c2ccccc2Cl)cc1	-	-	5.8	-	-
Nc1nonc1-c1nc2ccccc2n1CC(=O)N/N=C/c1ccc(-c2ccccc2C(=O)O)o1	-	-	7.3	-	6.9
CC(C)[C@@H](C)/C=C/[C@@H](C)[C@H]1CC[C@@H]2[C@]1(C)CCC1[C@]23C=C[C@]2(C[C@@H](O)CC[C@]12C)N(C(=O)Cc1ccccc1)O3 (stereo partly specified)	.	.	-	.	.
Oc1ccc(/C=N/NC(=S)Nc2cccnc2)c(O)c1	-	-	7.0	-	5.2
SMILES	PKA-R2B activ	PKA-R1A act	MsrA inh	MsrA act	MsrA inh confirm
COc1ccc(CNC(=O)c2cn(Cc3ccc(S(=O)(=O)N(C)C)cc3)c(=O)s2)cc1	.	.	-	-	.
CCC(=O)NCCc1c[nH]c2ccccc12	-	-	-	-	.
CCN(CC)CCCN1C(=O)C(=O)/C(=C(/O)c2ccccc2)C1c1cc(OC)ccc1OC (stereo unspecified)	-	-	18.6	-	6.4
Nc1ccc(-c2nc3ccc(C(=O)O)cc3s2)cc1	-	-	5.9	-	7.2
Cc1ccc(/C=C/C(=O)Nc2nnc(C)s2)o1	-	-	7.6	-	5.3
N#CC(c1nc2ccccc2nc1N1CCCC1)S(=O)(=O)c1ccccc1 (stereo unspecified)	-	-	-	-	.
Cc1[nH]c2ccccc2c1/C=N/NC(=O)c1cccc(F)c1	-	-	4.8	-	-
O=C(CCCCCn1c(=S)[nH]c2cc3c(cc2c1=O)OCO3)N1CCN(Cc2ccccc2)CC1	-	-	-	-	.
COc1ccc(-c2nnn3c2C2c4cc(-c5cccc(F)c5)ccc4CCN2C(=O)C3)cc1 (stereo unspecified)	.	.	-	.	.
N#C/C(=C(/O)COC(=O)c1cccnc1Cl)c1nc2ccccc2[nH]1	-	-	4.7	-	-
O=C(NCC1CCN(C(=O)C(=O)c2cc3ccccc3o2)CC1)c1ccncc1	.	.	-	.	.
COc1ccc(-c2nnc(-c3ccc(N(C)C)cc3)o2)cc1	-	-	-	-	.
C=CCN=C1NC(c2ccc(Cl)cc2)C(C(=O)OC)=C(C)N1Cc1ccccc1C(F)(F)F (stereo unspecified)	.	.	-	.	.
O=c1ccc2ccccc2c2ccccc12	.	.	-	-	.
CCOC(=O)Cc1csc(NC(=O)/C=C/c2ccc(Br)o2)n1	-	-	5.5	-	-
COc1ccc(NC(=O)/C=C2\SC(=O)NC2=O)cc1	-	-	4.8	-	-
C/C(CCC(=O)O)=N/Nc1ccc([N+](=O)[O-])cc1[N+](=O)[O-]	-	-	13.3	-	9.8
CN(C)c1ccc(/C=N/NC(=O)CNC(=O)c2ccc3c(c2)OCCO3)cc1	-	-	5.1	-	5.1
C#CCN1CC(COc2ccccc2)Oc2cccc(Oc3ccc(SC)c(C)c3)c2S1(=O)=O (stereo unspecified)	.	.	-	.	.
COCCN1Cc2cc(C(=O)OC)c3c(c2C1=O)c1cc(OC)ccc1n3S(=O)(=O)c1ccc(F)cc1	.	.	-	.	.
O=C(NCCc1c[nH]c2ccccc12)OCCSS(=O)(=O)O	-	-	11.6	-	-
COCCNC(=O)/C(C#N)=C/C=C/c1ccccc1	-	-	7.1	-	5.3
CN=Cc1nc(-c2ccccc2)oc1O	-	-	9.9	-	7.3
Cc1ccc(-c2ccc(/C=N/n3cnnc3)o2)cc1Cl	-	-	5.0	-	-
O=Cc1coc([B-](F)(F)F)c1	.	.	-	.	.
CN(C)c1ccc(/C=N/NC(=O)CNC(=O)/C=C/c2ccco2)cc1	-	-	6.7	-	7.1
CCN(CC)c1ccc(/C=N/NC(=O)Cc2cccs2)c(O)c1	-	-	6.2	-	-
COC(=O)[C@]12C[C@H](CC(=O)N3CCCC3)C(=O)N(Cc3ccccc3)C1=C[C@H](C(C)(C)C)O[C@@H]2C	.	.	-	.	.
CC(C)[C@H](NC(=O)c1ccc(Cl)cc1Cl)C(=O)N1CCC[C@H]1C(=O)NCCc1ccccc1Cl	.	.	-	.	.
